Laboratory results from ChEMBL document CHEMBL1201862, “PubChem BioAssay data set” (2004).
Screen size: about 400,000 compounds; about 2,100 (0.53%) were called active. Another 14% or so got no clear call; they are omitted. No rule for the calls is given here. The list comes from a sample in which actives are over-represented; it also holds similar structures and randomly drawn compounds.

Target: Ataxin-2 (Homo sapiens) (UniProt Q99700)
Assay: qHTS for Inhibitors of ATXN expression.
Format: functional

Ataxin-2 (Homo sapiens), sequence (Q99700 whole entry): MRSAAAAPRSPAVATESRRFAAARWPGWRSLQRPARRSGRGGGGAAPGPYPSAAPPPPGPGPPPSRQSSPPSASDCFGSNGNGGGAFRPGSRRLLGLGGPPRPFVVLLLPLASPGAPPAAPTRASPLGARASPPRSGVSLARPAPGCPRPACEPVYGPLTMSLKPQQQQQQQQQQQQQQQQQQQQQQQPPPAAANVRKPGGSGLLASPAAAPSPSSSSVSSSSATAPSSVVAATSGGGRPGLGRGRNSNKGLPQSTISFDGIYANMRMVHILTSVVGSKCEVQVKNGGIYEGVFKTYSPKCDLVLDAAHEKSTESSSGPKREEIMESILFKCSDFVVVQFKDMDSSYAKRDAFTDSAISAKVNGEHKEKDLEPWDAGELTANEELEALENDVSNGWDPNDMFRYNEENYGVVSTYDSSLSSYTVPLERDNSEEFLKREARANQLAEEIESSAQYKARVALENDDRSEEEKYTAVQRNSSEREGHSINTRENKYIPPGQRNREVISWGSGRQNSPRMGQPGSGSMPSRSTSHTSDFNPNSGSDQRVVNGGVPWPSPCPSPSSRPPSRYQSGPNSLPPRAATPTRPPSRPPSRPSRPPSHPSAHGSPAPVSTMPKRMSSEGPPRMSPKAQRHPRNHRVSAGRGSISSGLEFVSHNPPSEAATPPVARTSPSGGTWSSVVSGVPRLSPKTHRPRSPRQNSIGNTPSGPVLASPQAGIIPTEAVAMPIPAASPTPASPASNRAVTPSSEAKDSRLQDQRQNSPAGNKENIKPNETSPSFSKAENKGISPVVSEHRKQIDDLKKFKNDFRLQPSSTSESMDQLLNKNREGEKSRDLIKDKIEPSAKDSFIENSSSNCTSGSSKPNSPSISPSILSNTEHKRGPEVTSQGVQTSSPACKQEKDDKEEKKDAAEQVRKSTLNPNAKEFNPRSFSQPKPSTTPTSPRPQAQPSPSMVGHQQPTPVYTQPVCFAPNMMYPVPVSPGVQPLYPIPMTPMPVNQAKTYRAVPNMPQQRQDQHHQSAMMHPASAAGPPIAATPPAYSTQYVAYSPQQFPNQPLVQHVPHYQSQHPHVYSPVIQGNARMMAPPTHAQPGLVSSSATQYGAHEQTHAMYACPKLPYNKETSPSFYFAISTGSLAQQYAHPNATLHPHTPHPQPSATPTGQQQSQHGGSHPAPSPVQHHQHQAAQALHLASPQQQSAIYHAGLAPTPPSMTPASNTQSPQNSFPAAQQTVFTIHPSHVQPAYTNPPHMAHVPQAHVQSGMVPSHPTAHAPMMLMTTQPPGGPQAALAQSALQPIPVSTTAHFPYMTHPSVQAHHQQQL

| Compound | Potency |
| --- | --- |
| N#C/C(=C(/O)C(Cl)(Cl)Cl)c1nc2ccccc2[nH]1 | inactive |
| CCOC(=O)c1c(N=C(S)Nc2ccccc2)sc2c1CCN(CC)C2 | inactive |
| COc1ccc(-c2c(C)c3ccc(O)c(CN4CCCCC4)c3oc2=O)cc1OC | inactive |
| CCN(CC)C(=O)[C@H]1CC(CC(=O)NCC23C[C@H]4C[C@@H](C2)C[C@@H](C3)C4)C(=O)N2CCc3c([nH]c4ccccc34)[C@]12C (stereo not given in full) | 39.8 µM (active) |
| CSc1ccccc1NC(=O)c1cc(C2CC2)on1 | inactive |
| COc1ccc(CC(N)c2csc(NC(=O)Nc3ccccc3C(C)(C)C)n2)cc1 (stereo not given) | 39.8 µM (active) |
| Cc1ccc(N(Cc2cc3ccccc3nc2O)C(=O)c2cccs2)cc1 | inactive |
| CCCc1c(C(=O)N/N=C/c2ccc(OCc3ccc(F)cc3)cc2)nnn1-c1nonc1N | inactive |
| CCSc1nnc(NC(=O)c2ccc3ccccc3n2)s1 | 35.5 µM (active) |
| COc1ccc(-n2c3nc4ccccc4nc3c3c(=N)oc(C)nc32)cc1 | inactive |
| FC(F)(F)c1ccc(Cl)c(-n2c(S)nnc2-c2cc(C3CC3)[nH]n2)c1 | inactive |
| Cc1ccc2nc3c(cc(C(=O)NC4CCS(=O)(=O)C4)n3Cc3ccccc3)c(=O)n2c1 (stereo not given) | inactive |
| CC(/C=C(\O)c1ccc(Br)cc1)=N/NC(=O)c1ccccc1 | inactive |
| CCN(C(=O)COc1cccc2cccnc12)C1CCS(=O)(=O)C1 (stereo not given) | inactive |
| Cc1c(CCC(=O)NC2CC2)c(=O)oc2c(C)c(O)ccc12 | inactive |
| CCOC(=O)N1CCC(NC(=O)c2cc(C(=O)Nc3ccc(F)cc3F)ccc2CO)CC1 | inactive |
| O=C1NC(=O)/C(=C\c2ccc(OCc3cccc([N+](=O)[O-])c3)cc2)N1 | inactive |
| COc1ccccc1CNc1nc(NCc2ccc(C(C)C)cc2)c2sccc2n1 | 31.6 µM (active) |
| O=C(Nc1ccc(N2CCOCC2)c(Cl)c1)c1cc2ccccc2o1 | 39.8 µM (active) |
| CCOc1ccc(NCc2cccn2-c2nnc(N3CCC(C(=O)NCCCN4CCCCC4CC)CC3)s2)cc1 (stereo not given) | 22.4 µM (active) |
| Cc1ccc(C)c(OC(C)C(=O)Nc2ccc(S(=O)(=O)Nc3nccs3)cc2)c1 (stereo not given) | inactive |
| Fc1ccc(-n2cc(-c3ccccc3)c3c(S)ncnc32)cc1 | 39.8 µM (active) |

| Compound | Potency |
| --- | --- |
| CCOC(=O)C1(CC2CCCCO2)CCN(S(=O)(=O)c2ccccc2)CC1 (stereo not given) | inactive |
| CCOC(=O)C1=C(N)Oc2cc(O)ccc2C1c1ccc(F)cc1F (stereo not given) | inactive |
| O=C(CCl)N(Cc1cccc([N+](=O)[O-])c1)c1cccc(Cl)c1 | 2.67 µM (active) |
| Cc1nn(Cc2ccccc2)c(C)c1C(=O)N1CCN(S(=O)(=O)/C=C/c2ccccc2)CC1 | inactive |
| O=C(C1=NN(c2ccccc2)C2C(=O)N(c3ccccc3Cl)C(=O)C12)c1ccccc1 (stereo not given) | inactive |
| Cc1sc2nc(C(C)C)nc(SCC(=O)N3CCN(C(=O)c4ccco4)CC3)c2c1C | 39.8 µM (active) |
| CCc1cccc2c1Sc1ccccc1CC2N1CCNCC1 (stereo not given) | 39.8 µM (active) |
| CSCCC1NC(=O)N(CC(=O)Nc2ccc(Br)cc2Br)C1=O (stereo not given) | inactive |
| Nc1nc(N)c2cc(Sc3ccc(Cl)cc3)ccc2n1 | 35.5 µM (active) |
| COc1ccc(COc2cc(-c3cccc(OC)c3)nc3ccc(N)cc23)cc1 | inactive |
| CCCCCCN1C[C@@H](n2cc(COC(=O)c3ccccc3)nn2)[C@H](O)C[C@@H]1c1ccc(C)cc1 | 22.4 µM (active) |
| O=C(Nc1ccccc1)Nc1nc(-c2ccc(F)c(F)c2)cs1 | inactive |
| CCCCN1C(C(=O)Nc2ncccn2)=C(O)c2ccccc2S1(=O)=O | inactive |
| Cc1ccnc2c1ccc1c(C)ccnc12 | 5.32 µM (active) |
| CC(=O)c1ccc(/N=c2\scc(C)n2C(C)C)cc1 | inactive |
| Cc1cccn2c(=O)c3cc(C(=O)NC(C)c4ccccc4)c(=N)n(CCCO)c3nc12 (stereo not given) | inactive |
| Cc1ccc(Oc2ncnc(N)c2[N+](=O)[O-])cc1 | inactive |
| CCCCCc1c(-c2ccc(OC)cc2)ncn1CCc1ccccc1OC | 31.6 µM (active) |
| Cc1ccc(NC(=O)/C(C#N)=C/c2cc(C)n(-c3ccc(Br)cc3)c2C)cc1C | 35.5 µM (active) |
| CCNc1nc(NCC)n2c(SC(C(=O)Nc3cc(Cl)cc(Cl)c3)c3ccccc3)nnc2n1 (stereo not given) | 39.8 µM (active) |
| NC(Cc1ccc(F)cc1)c1csc(Nc2ccc(C(F)(F)F)cn2)n1 (stereo not given) | 35.5 µM (active) |
| OCCNc1nc(Nc2ccc(Br)cc2)nc2ccccc12 | inactive |

| Compound | Potency |
| --- | --- |
| COc1cc(CC(=O)OCC(=O)N2CCCCC2C)cc(OC)c1OC (stereo not given) | inactive |
| COc1ccccc1CNC(=O)Cc1cc(O)nc(O)n1 | inactive |
| COc1ccc(C2C=C(c3ccc(Br)cc3)Nc3nc(N4C(=O)CCC4=O)nn32)cc1 (stereo not given) | inactive |
| OCCN(CCO)c1ccc(C(c2ccccc2Cl)c2ccc(N(CCO)CCO)cc2Cl)c(Cl)c1 | 39.8 µM (active) |
| O=C(c1ccc2nc(-c3ccccc3)c(-c3ccccc3)nc2c1)N1CCCCC1 | inactive |
| Cc1onc(C(=O)NC2CCCCC2)c1[N+](=O)[O-] | inactive |
| CCOC(=O)c1sc2nc(-c3cccnc3)ccc2c1N | inactive |
| CCOCCCNc1nc2nc3ccc(C)cn3c(=O)c2cc1C(=O)NCC1CCCO1 (stereo not given) | inactive |
| CCCn1nc(NC(=O)c2cccs2)c2cc3cc(C)ccc3nc21 | inactive |
| COc1ccc(C(C(=O)NC2CCCCC2)N(C(=O)CCl)c2ccc(C)cc2)cc1 (stereo not given) | 7.08 µM (active) |
| CCCCn1c(NC(C)=O)c(C#N)c2nc3ccccc3nc21 | inactive |
| O=C(Cc1csc(N2CCOCC2)n1)N/N=C/c1ccccc1C(=O)O | inactive |
| COC(=O)c1ccc(NC(=O)c2cccc(N3C(=O)C4C5C=CC(C6CC56)C4C3=O)c2)cc1 (stereo not given) | 39.8 µM (active) |
| COc1ccc2c(c1)cc(C(=O)N/N=C/c1c(O)c(C(=O)O)cc3ccccc13)n2C | inactive |
| O=C(O)CCC(=O)N1CCN(c2nc(-c3ccccc3)c3ccccc3n2)CC1 | inactive |
| Cc1ccc(NC2=C(C(=O)Nc3c(C)cc(C)cc3C)C(=N)C(C(=O)Nc3ccc(OC(F)(F)F)cc3)S2)cc1 (stereo not given) | 18.9 µM (active) |
| CCCn1nc(NC(=O)c2ccco2)c2cc3cc(C)ccc3nc21 | inactive |
| O=[N+]([O-])c1ccc(C2NS(=O)(=O)N=C3CCCCCN32)cc1 (stereo not given) | inactive |
| CCOc1ccc(-c2nnc(SCC(=O)Nc3ccc4c(c3)c3ccccc3n4CC)n2N)cc1 | 31.6 µM (active) |
| COc1ccc(-c2nc3c(-c4ccc(Cl)cc4)cnn3cc2C)cc1F | inactive |
| Cc1cc(N2CCOCC2)nc2ccc(NC(=O)CCC(=O)N3CCCC(C)C3)cc12 (stereo not given) | inactive |
